Screening data: PubChem BioAssay, National Center for Advancing Translational Sciences (NCATS)
ELG1 genotox: inducers of genotoxicity in HEK293T ELG1-luciferase cells; HEK293T ELG1-luciferase reporter, luminescence, 16 h; Potency, µM (highest dose often 46 µM), inactives show at the top dose activity change, positive = activation, actives largely listed as activators; actives 1.3% (n = 330,000); AID 504466; also: % of control where 0% means no effect; nearly all actives have a fitted effect of over 60% in size
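HEK293T cells expressing luciferase-tagged ELG1 were exposed to compound or DMSO vehicle for 16 hr at 37 °C and 5% CO2. Luciferase activity was then measured with ONE-Glo after 30 min at room temperature.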
SMN2 splice up: SMN2 splice variant enhancement; HEK293 SMN2-luciferase splicing reporter, luminescence, 30-36 h; Potency, µM (doses to about 46.1 µM), for inactives: top-dose activity change, positive = activation, most hits filed as activators; actives 2.8% (n = 210,000); AID 1458; also: % of control where 0% means no effect; nearly all actives have a fitted effect of over 55% in size
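HEK293 cells carry an SMN2 […]–luciferase reporter in which exon 7 inclusion puts luciferase in frame. Cells were plated 10-12 h before compound addition, then incubated 30-36 h at 37C. ONE-Glo luminescence was read; sodium butyrate at 4.5 mM final served as control.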
NPC1 promoter act: activators of NPC1 promoter; AID 485313; Potency, µM (doses to about 9.22 µM), without a hit: at the highest dose activation, actives largely listed as activators; Huh7 NPC1 promoter luciferase reporter, 24 h; actives 2.4% (n = 320,000); also: % of control where 0% means no effect; nearly all actives have a fitted effect of over 60% in size
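Luminescence read-out of NPC1 promoter-driven luciferase in stably transfected Huh7 cells; compounds delivered in DMSO and left 24 h at 37C, 5% CO2, qHTS titration format.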
FLuc modulator: firefly luciferase modulation, counter-screen for miR-21 project; P08659; purified FLuc, Km substrates, luminescence inhibition; Potency, µM (top dose mostly 57.5 µM), without a hit: at the highest dose activity change, negative = inhibition, actives largely listed as inhibitors; actives 6.9% (n = 360,000);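 also: plate controls were vehicle for no effect and reference inhibitor for full effect; nearly all actives have a fitted effect of over 55% in size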
Target sequence (P08659 whole entry, looked up): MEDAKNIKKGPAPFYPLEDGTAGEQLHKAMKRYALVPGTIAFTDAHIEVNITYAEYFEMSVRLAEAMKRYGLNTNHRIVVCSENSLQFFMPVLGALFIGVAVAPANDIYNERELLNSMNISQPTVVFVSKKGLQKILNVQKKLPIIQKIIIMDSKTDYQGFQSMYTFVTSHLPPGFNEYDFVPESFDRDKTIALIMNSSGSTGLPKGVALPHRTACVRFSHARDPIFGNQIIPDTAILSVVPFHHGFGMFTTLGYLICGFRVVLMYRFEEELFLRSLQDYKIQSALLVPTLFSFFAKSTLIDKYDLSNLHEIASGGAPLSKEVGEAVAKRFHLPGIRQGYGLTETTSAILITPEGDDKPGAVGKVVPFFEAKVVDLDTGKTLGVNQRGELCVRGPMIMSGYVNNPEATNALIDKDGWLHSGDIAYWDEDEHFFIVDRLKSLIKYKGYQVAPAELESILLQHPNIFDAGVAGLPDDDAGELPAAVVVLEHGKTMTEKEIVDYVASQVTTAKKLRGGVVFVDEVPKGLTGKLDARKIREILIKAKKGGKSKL
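Purified P. pyralis luciferase, 10 nM final, with Km-level 10 uM D-luciferin and 10 uM ATP in 50 mM Tris acetate pH 7.5, 10 mM Mg acetate, 0.01% Tween-20, 0.05% BSA; 6-point qHTS titration about 60 µM downward; luminescence read.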
KinaseGlo FLuc: Kinase-Glo luciferase inhibition (counter-screen). Kinase-Glo luciferase, ATP luminescence, 8 min. Potency, µM (series often up to 38.3 µM), for inactives: at the highest dose activity change, negative = inhibition, actives largely listed as inhibitors. actives 0.28% (n = 200,000). AID 1379; also: % is scaled to controls: 0 for no effect and ±100 for the full control effect; nearly all actives have a fitted effect of over 60% in size
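Luminescence was the read-out, taken after 8-minute incubation at ambient temperature. Luciferase turned over luciferin with 10 uM ATP in imidazole pH 7.2 buffer containing KCl, MgCl2, Tween 20 and BSA.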
Rab9 promoter act: Rab9 promoter activation. Huh7 Rab9 promoter-luciferase reporter, luminescence, 24 h. Potency, µM (top dose mostly 9.22 µM), for the others: at the top dose activation, negative = inhibition, actives largely listed as activators. actives 2.8% (n = 320,000); also: % of control where 0% means no effect; nearly all actives have a fitted effect of over 60% in size
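Measured in stably transfected Huh7 cells bearing a Rab9 promoter–luciferase construct: 24 h compound treatment at 37 °C, followed by luminescence detection.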
Numbers without * were called inactive; ? = inconclusive; nt = not tested or not shown; [ ] = dose if it differs, or a comment. Compounds with a hit are over-represented: about 7.5% of the library has one in this group of screens. Calls follow the shape of the dose curve; as a rule, active = well fitted curve in the direction sought with a large enough effect; inconclusive = small, poorly fitted or top-dose-only effect, or another doubt; inactive = no such curve, though single readings can be large; an effect the other way counts as inactive or inconclusive. Potency is read from the fitted curve at half-maximal effect.

SMILES	ELG1 genotox	SMN2 splice up	NPC1 promoter act	FLuc modulator	KinaseGlo FLuc	Rab9 promoter act
CN(C)C(CNC(=O)c1c(F)cccc1Cl)c1ccco1 (stereo not given)	-1%	nt	1%	1%	nt	-4%
Cc1ccc(NC(=O)Cn2c(=O)oc3cc(S(=O)(=O)NCc4ccccc4)ccc32)cc1	nt	-10%	nt	-19%	nt	nt
CCOC(=O)CNc1nc(Cl)nc(Nc2ccc(C)cc2)n1	-2%	nt	3%	2%	nt	3%
Cc1csc2nc(-c3cccc(NC(=O)c4ccc(S(N)(=O)=O)cc4)c3)cn12	nt	nt	nt	9.5µM*	nt	nt
Nc1c(C(=O)Nc2ccccc2F)sc2nc3c(cc12)CCCCCC3	nt	8%	nt	-5%	nt	nt
O=C(CSc1ncccc1C(=O)O)c1ccccc1F	3%	9%	10%	?	-5%	20%
CC12COC3(C(=O)Nc4ccc5ccccc5c4)CC1CCC32C (stereo not given)	?	11µM*	?	15µM*	4%	?
Cc1ccc(/C=N/NC(=O)c2ccc3nc[nH]c3c2)s1	10%	-8%	13%	?	-6%	24%
CC(=O)OCc1ccc2c(c1)OCO2	nt	-11%	nt	nt	nt	nt
CC(C)n1c(/N=C/c2c[nH]c3ccccc23)nc2ccccc21	2%	-10%	-3%	2.7µM*	-3%	-1%
O=C(NCc1ccc(-c2nc3ccccc3s2)cc1)c1ccco1	14%	14%	?	6µM*	-5%	?
O=C(COc1ccccc1)NCC(=O)N1CCCCCC1	1%	nt	-1%	1%	nt	-1%
O=C(Nc1ccc(Cl)cc1)c1cccs1	nt	23%	nt	12µM*	-7%	nt
O=C(Nc1nc2ccc(Cl)cc2s1)c1ccc(S(=O)(=O)N2CCCC2)cc1	nt	nt	nt	1%	nt	nt
Cc1ccc(N(C)C(=O)C2CCN(S(=O)(=O)c3c(C)noc3/C=C/c3c(C)cc(C)cc3C)CC2)cc1	nt	nt	nt	-4%	nt	nt
O=C(Nc1nc2ccccc2[nH]1)c1ccc(Cl)cc1	?	nt	0.32µM*	0.43µM*	nt	0.32µM*
COc1ccc(NC(=O)c2cnc3sccn3c2=O)cc1	4.1µM*	14µM*	?	?	-2%	2.5µM*
O=C(c1ccc(F)cc1Cl)N(Cc1ccco1)C1CCS(=O)(=O)C1 (stereo not given)	0%	nt	3%	nt	nt	8%
N/C(=N\OC(=O)c1ccc2c(c1)OCO2)c1cccc(Br)c1	?	nt	?	0.13µM*	13µM*	4.5µM*
O=C(c1cc2cc(Cl)ccc2o1)N1CCCC1	?	nt	23%	?	nt	20%
O=C(O)c1ccc(Cl)c(S(=O)(=O)Nc2ccccc2C(=O)Nc2ccc(Cl)cc2)c1	10%	nt	14%	27µM*	nt	16%
CCCCc1cc(=O)oc2cc(OCC(=O)Nc3ccccn3)ccc12	13µM*	nt	?	21µM*	nt	4.5µM*
CC(=O)Nc1cccc(-c2cn3ccccc3n2)c1	13%	?	16%	19µM*	-8%	27%
COc1ccc2oc(C(=O)Nc3nc(C)cs3)c(C)c2c1	?	nt	2.5µM*	0.6µM*	nt	5.6µM*
COC(=O)c1ccc(NC(=O)CSc2ccccc2)cc1	?	17%	19%	27µM*	1%	?
SMILES	ELG1 genotox	SMN2 splice up	NPC1 promoter act	FLuc modulator	KinaseGlo FLuc	Rab9 promoter act
COc1cc(OC)c(NC(=O)c2csc(C)c2)cc1Cl	-3%	nt	8%	?	nt	9%
Cc1ccc(S(=O)(=O)N2CCOCC2)cc1C(=O)OCC(=O)c1ccc[nH]1	0%	nt	-2%	1%	nt	-1%
COc1ccccc1NC(=O)CC(=O)c1ccccc1	3%	nt	12%	?	nt	13%
O=C(NCC(c1ccc2c(c1)OCO2)N1CCOCC1)C(=O)Nc1ccccc1 (stereo not given)	nt	nt	nt	-1%	nt	nt
CC1CCCN(c2c3c(nc4ccccc24)CCCC3)C1 (stereo not given)	-11%	nt	-5%	0%	nt	1%[1.84 µM]
CCOC(=O)CNC(=O)CSc1cc(C)nc2ccc(OC)cc12	?	nt	4µM*	6.7µM*	-19%	3.2µM*
COc1ccc(C)c2sc(N3CCN(C(=O)c4ccco4)CC3)nc12	nt	nt	nt	-12%	nt	nt
Clc1ccc(-c2cn3cc(Cc4ccccc4)sc3n2)cc1	nt	5.6µM*	nt	0.24µM*	nt	nt
COC(=O)c1sc(NC(=O)c2cc3nc(-c4ccc(Br)cc4)cc(C(F)(F)F)n3n2)c(C(=O)OC)c1C	nt	nt	nt	-3%	nt	nt
COc1ccccc1CNC(=O)c1ccc(N2CCCC2)c(NC(=O)NCc2ccc(F)cc2)c1	nt	nt	nt	0%	nt	nt
O=C(Nc1cc2c(cc1C(=O)c1ccccc1Br)OCCO2)c1cccc(Cl)c1	nt	2%	nt	-1%	nt	nt
O=C(Nc1ccccc1)C(=O)c1c[nH]c2ccccc12	0.92µM*	nt	3.5µM*	1.7µM*	nt	1.8µM*
CC(=O)c1c(C)nc(-c2ccc(Cl)cc2)nc1N	4.1µM*	10µM*	3.5µM*	6.7µM*	-6%	3.2µM*
COc1ccc(-c2nnn(CC(=O)N(Cc3ccco3)C(C(=O)NCC3CCCO3)c3ccco3)n2)cc1 (stereo not given)	5%	-8%	-3%	2%	3%	-2%
CCSc1nnc2c(n1)[nH]c1c(C)cccc12	?	-37%	0%	12µM*	-6%	5.6µM*
O=C(c1ccccc1)N1CCSC1=S	-2%	-5%	-3%	2%	-3%	-1%
COCCn1c(Cc2ccccc2)nnc1SCc1ccc([N+](=O)[O-])cc1	2%	1%	1%	6%	2%	2%
CC(C)NC(=O)c1ccccc1-c1nc(-c2ccccc2Cl)no1	0%	nt	2%	15µM*	nt	4%
c1ccc(CCNc2nc3ccccc3s2)cc1	?	-12%	?	19µM*	0%	?
Cc1cc2oc(C(=O)Nc3c(C(=O)Nc4ccccc4)oc4ccccc34)cc(=O)c2cc1C	nt	1%	nt	2%	nt	nt
COc1ccc2oc(=N)c(C(=O)Nc3cccc(C)c3C)cc2c1	?	nt	2.2µM*	0.76µM*	nt	4.5µM*
COc1cccc(-c2cc(C(F)(F)F)n3nc(N)nc3n2)c1	5%	-8%	2%	0%	6%	-4%
O=C(NCc1cccc(C(F)(F)F)c1)C1CCCN(c2cnccn2)C1 (stereo not given)	-6%	nt	1%	-3%	nt	-9%
CC(=O)c1c(C)[nH]c(C(=O)Nc2ccc(C)cn2)c1C	?	0.79µM*	0.71µM*	0.43µM*	-14%	0.25µM*
O=C(O)c1cccc2c(/C=N/Nc3ccccn3)c[nH]c12	8%	nt	?	8.5µM*	nt	2.8µM*
